Calls of active or inactive are those of the source. Rule for the calls: active = hit-call score of the fitted dose curve at least 0.9, where 1 is the maximum; inactive = score below 0.9.
Legend:
Details in all cases: mRNA level, 48 h; actives raise or lower the signal
[1] = read-out: Forkhead box O3 (FOXO3), FOXO3 (gene 2309); assay: LTEA_HepaRG_FOXO3: Life Technologies and Expression Analysis (LTEA) Assay for Forkhead box O3 (FOXO3) using HepaRG (AID 2283459)
Procedure, shortened: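 Gene-expression endpoint: FOXO3 transcript level by qRT-PCR in HepaRG cultures treated 48 h with chemicals up to 100 uM (half-log, 0.5% DMSO vehicle).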

[2] = read-out: growth arrest and DNA damage 45 (GADD45B), GADD45B (gene 4616); assay: LTEA_HepaRG_GADD45B: Life Technologies and Expression Analysis (LTEA) Assay for growth arrest and DNA damage 45 (GADD45B) using HepaRG (AID 2283461)
Procedure, shortened: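 Transcript level quantified by Fluidigm TaqMan qRT-PCR with three housekeeping genes for normalization, analyzed for up- or down-regulation against 0.5% DMSO. HepaRG cultures dosed 48 h at eight half-log concentrations up to 100 uM, duplicates.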

[3] = read-out: ABC Transporter (ABCB11), ABCB11 (gene 8647); assay: LTEA_HepaRG_ABCB11: Life Technologies and Expression Analysis (LTEA) Assay for ABC Transporter (ABCB11) using HepaRG (AID 2283463)
Procedure, shortened: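 Using HepaRG cultures held in 0.5% DMSO, chemicals were tested at half-log dilutions from 100 uM for 48 h. Induction or suppression of ABCB11 mRNA, normalized to ACTB, GAPDH and POLR2A, was fitted bidirectionally against vehicle.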

[4] = read-out: ABC Transporter (ABCC2), ABCC2 (gene 1244); assay: LTEA_HepaRG_ABCC2: Life Technologies and Expression Analysis (LTEA) Assay for ABC Transporter (ABCC2) using HepaRG (AID 2283464)
Procedure, shortened: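 Endpoint is ABCC2 transcript level from qRT-PCR, normalized to three housekeeping genes and fitted bidirectionally relative to DMSO. Human HepaRG cells received test chemical for 48 h at up to 100 uM (8 points, half-log steps, 0.5% DMSO), duplicate wells.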

[5] = read-out: Broad substrate specificity ATP-binding cassette transporter ABCG2 (Homo sapiens) (UniProt Q9UNQ0); assay: LTEA_HepaRG_ABCG2: Life Technologies and Expression Analysis (LTEA) Assay for ABC Transporter (ABCG2) using HepaRG (AID 2283465)
Procedure, shortened: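 Gene expression of ABCG2 in HepaRG liver cells is quantified by qRT-PCR following 48 h exposure across an eight-point series topping at 100 uM. Values come from bidirectional fitting relative to DMSO vehicle.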

[6] = read-out: ATP-citrate lyase (ACLY), ACLY (gene 47); assay: LTEA_HepaRG_ACLY: Life Technologies and Expression Analysis (LTEA) Assay for ATP-citrate lyase (ACLY) using HepaRG (AID 2283466)
Procedure, shortened: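 ACLY expression changes in human HepaRG liver cells are quantified by qRT-PCR after 48 h exposure to test chemicals (maximum 100 uM, half-log steps). Values are fitted in both directions relative to 0.5% DMSO vehicle.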

[7] = read-out: Alkaline Phosphatase, Placental (ALPP) gene, ALPP (gene 250); assay: LTEA_HepaRG_ALPP: Life Technologies and Expression Analysis (LTEA) Assay for Alkaline Phosphatase, Placental (ALPP) gene using HepaRG (AID 2283468);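 for AC50: differentiated human HepaRG liver cells in serum-free induction medium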
Procedure, shortened: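 ALPP transcript level, measured by qRT-PCR and normalized to three housekeeping genes (ACTB, GAPDH, POLR2A), after 48 h dosing of differentiated HepaRG in serum-free induction medium. Top concentration 100 uM with half-log dilutions (8 points, 0.5% DMSO, duplicates); bidirectional fitting relative to DMSO.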

[8] = read-out: Bcl-2 (BAX) gene, BAX (gene 581); assay: LTEA_HepaRG_BAX: Life Technologies and Expression Analysis (LTEA) Assay for Bcl-2 (BAX) gene using HepaRG (AID 2283470)
Procedure, shortened: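 Gene expression measured by Fluidigm qRT-PCR with three housekeeping genes for normalisation. HepaRG cells, plated 48 h beforehand, treated 48 h at up to 100 uM (8-point, half-log) in 0.5% DMSO. Bidirectional fitting versus DMSO.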

[9] = read-out: adenosine kinase (ADK) gene, ADK (gene 132); assay: LTEA_HepaRG_ADK: Life Technologies and Expression Analysis (LTEA) Assay for adenosine kinase (ADK) gene using HepaRG (AID 2283471)
Procedure, shortened: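 Differentiated HepaRG cells dosed 48 h in serum-free induction medium, 0.5% DMSO vehicle, eight half-log concentrations from 100 uM, in duplicate. ADK mRNA by TaqMan qRT-PCR normalised to ACTB, GAPDH, POLR2A; bidirectional fit versus DMSO.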

[10] = read-out: Alpha-fetoprotein (AFP) gene, AFP (gene 174); assay: LTEA_HepaRG_AFP: Life Technologies and Expression Analysis (LTEA) Assay for Alpha-fetoprotein (AFP) gene using HepaRG (AID 2283472)
Procedure, shortened: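 AFP transcript measured by TaqMan qRT-PCR with three housekeeping genes for normalization, after 48 h chemical treatment of HepaRG cells (top 100 uM, half-log steps, 0.5% DMSO). Gain or loss fitted against vehicle.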

BCL2L11 (gene 10018) = assay: LTEA_HepaRG_BCL2L11: Life Technologies and Expression Analysis (LTEA) Assay for Bcl-2 (BCL2L11) gene using HepaRG (AID 2283473)
Procedure, shortened: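 BCL2L11 transcript levels are measured by Fluidigm qRT-PCR, normalized to three housekeeping genes. HepaRG cultures were plated 48 h, then treated 48 h with test chemical (top 100 uM, half-log, 0.5% DMSO vehicle); curves were fitted bidirectionally against DMSO.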

[11] = read-out: Apolipoprotein A-V (APOA5) gene, APOA5 (gene 116519); assay: LTEA_HepaRG_APOA5: Life Technologies and Expression Analysis (LTEA) Assay for Apolipoprotein A-V (APOA5) gene using HepaRG (AID 2283474)
Procedure, shortened: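 APOA5 transcript levels were quantified by qRT-PCR, normalized to three housekeeping genes, after 48 h chemical treatment of HepaRG cells (8 points, 100 uM maximum, half-log steps, 0.5% DMSO). Curves fitted in both directions against vehicle.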

[12] = read-out: Apoptosis regulator Bcl-2 (Homo sapiens) (UniProt P10415); assay: LTEA_HepaRG_BCL2: Life Technologies and Expression Analysis (LTEA) Assay for Bcl-2 gene using HepaRG (AID 2283475)
Procedure, shortened: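 qRT-PCR of BCL2 transcript, normalized to three housekeeping genes (ACTB, GAPDH, POLR2A), after 48 h chemical exposure of HepaRG cells; concentrations top 100 uM with half-log dilutions, 0.5% DMSO vehicle, duplicates; changes up or down fitted relative to vehicle.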

[13] = read-out: Bcl-2 (BID) gene, BID (gene 637); assay: LTEA_HepaRG_BID: Life Technologies and Expression Analysis (LTEA) Assay for Bcl-2 (BID) gene using HepaRG (AID 2283476)
Procedure, shortened: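 Duplicate 48 h treatments of HepaRG cells in serum-free induction medium spanned 100 uM downward in half-log steps, 0.5% DMSO. Transcript change quantified by qRT-PCR against three housekeeping genes, fitted up or down versus DMSO.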

[14] = read-out: Bcl-2 (BAD) gene, BAD (gene 572); assay: LTEA_HepaRG_BAD: Life Technologies and Expression Analysis (LTEA) Assay for Bcl-2 (BAD) gene using HepaRG (AID 2283469)
Procedure, shortened: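 Activity values reflect up- or down-regulation of BAD mRNA in human HepaRG hepatic cells treated 48 h in serum-free medium, with eight-point half-log dosing capped at 100 uM and 0.5% DMSO vehicle.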

[15] = read-out: ABC Transporter (ABCC3), ABCC3 (gene 8714); assay: LTEA_HepaRG_ABCC3: Life Technologies and Expression Analysis (LTEA) Assay for ABC Transporter (ABCC3) using HepaRG (AID 2283462)
Procedure, shortened: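 Transcript level by TaqMan qRT-PCR, normalised to three housekeeping genes, fitted in both directions relative to vehicle. Chemicals tested in duplicate at eight half-log concentrations up to 100 uM for 48 h on HepaRG cells (0.5% DMSO).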

[16] = read-out: Peroxisomal acyl-coenzyme A oxidase 1 (ACOX1) gene, ACOX1 (gene 51); assay: LTEA_HepaRG_ACOX1: Life Technologies and Expression Analysis (LTEA) Assay for Peroxisomal acyl-coenzyme A oxidase 1 (ACOX1) gene using HepaRG (AID 2283467)
Procedure, shortened: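 Human HepaRG hepatic cultures, 48 h treatment with test chemicals up to 100 uM. ACOX1 expression read by qRT-PCR relative to 0.5% DMSO vehicle.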

[17] = read-out: ABC Transporter (ABCB1), ABCB1 (gene 5243); assay: LTEA_HepaRG_ABCB1: Life Technologies and Expression Analysis (LTEA) Assay for ABC Transporter (ABCB1) using HepaRG (AID 2283460)
Procedure, shortened: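 Human liver HepaRG line treated 48 h with up to 100 uM compound (eight half-log points, 0.5% DMSO); ABCB1 mRNA change fitted bidirectionally against DMSO controls.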

Measured: AC50

Chain of Apoptosis regulator Bcl-2 (Homo sapiens) (P10415 whole entry, looked up): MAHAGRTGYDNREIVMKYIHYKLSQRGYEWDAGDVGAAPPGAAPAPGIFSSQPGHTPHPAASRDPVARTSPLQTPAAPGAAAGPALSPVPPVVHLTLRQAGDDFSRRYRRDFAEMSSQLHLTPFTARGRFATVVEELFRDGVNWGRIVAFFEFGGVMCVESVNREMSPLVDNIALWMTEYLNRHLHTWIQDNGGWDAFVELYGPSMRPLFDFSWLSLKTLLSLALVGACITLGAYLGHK
Chain of Broad substrate specificity ATP-binding cassette transporter ABCG2 (Homo sapiens) (Q9UNQ0 whole entry, looked up): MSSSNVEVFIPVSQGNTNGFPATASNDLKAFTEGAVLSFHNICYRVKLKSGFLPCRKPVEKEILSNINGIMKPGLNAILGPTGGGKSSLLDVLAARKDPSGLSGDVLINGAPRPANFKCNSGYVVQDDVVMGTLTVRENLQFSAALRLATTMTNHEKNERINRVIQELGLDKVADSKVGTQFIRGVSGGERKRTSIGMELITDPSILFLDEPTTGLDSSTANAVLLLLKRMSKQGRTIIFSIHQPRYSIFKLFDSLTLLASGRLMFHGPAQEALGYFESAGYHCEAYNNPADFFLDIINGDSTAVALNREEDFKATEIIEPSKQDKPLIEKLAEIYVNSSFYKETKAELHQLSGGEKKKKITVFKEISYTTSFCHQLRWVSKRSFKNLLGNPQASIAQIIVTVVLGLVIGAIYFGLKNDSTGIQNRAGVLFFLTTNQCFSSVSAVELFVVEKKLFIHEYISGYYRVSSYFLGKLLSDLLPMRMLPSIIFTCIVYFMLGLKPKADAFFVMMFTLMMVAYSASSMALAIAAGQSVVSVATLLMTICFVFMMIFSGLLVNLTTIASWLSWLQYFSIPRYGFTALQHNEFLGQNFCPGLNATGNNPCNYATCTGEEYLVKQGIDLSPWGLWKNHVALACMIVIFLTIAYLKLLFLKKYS

CNCc1ccc(NC(=O)c2c[nH]c3c2C(=O)CCC3)cc1
not listed: [14] | [15] | [16] | [17]
inactive: all other assays above

O=C(O)c1cccc(Oc2ccccc2)c1
not listed: [12] | [15] | [16] | [17]
inactive: all other assays above

CC(C)CCO
not listed: [15] | [16] | [17]
inactive: all other assays above

O=P(OC(CCl)CCl)(OC(CCl)CCl)OC(CCl)CCl
active: [3] 66.6 µM | [5] 78.5 µM | [6] 75.9 µM | [7] 0.259 µM | [8] 84.5 µM | [9] 0.272 µM | [10] 15.8 µM | BCL2L11 (gene 10018) 83.8 µM | [11] 50 µM | [13] 0.232 µM
inactive: [1] | [2] | [15] | [4] | [14]

CCCCC(CC)COC(=O)c1ccc(C(=O)OCC(CC)CCCC)cc1 (stereo unspecified)
not listed: [14] | [17]
inactive: all other assays above

CCn1nc(Cc2ccccc2)cc1C1CCN(C[C@H]2C[C@H](N(C)[C@@H](C(=O)O)C(C)C)C[C@@H]2c2cccc(F)c2)CC1
active: [6] 75.7 µM | [7] 23.8 µM | [10] 50 µM
not listed: [15]
inactive: all other assays above

CCCCC(CC)COC(=O)CCCCCCCCC(=O)OCC(CC)CCCC (stereo unspecified)
not listed: [12] | [14] | [16]
inactive: all other assays above

Source: PubChem BioAssay (EPA / NIEHS)
